PubChem BioAssay (Tox21)
Records with an inconclusive call do not appear. A number with no mark means an inactive call. Active and inactive are the calls of the source. Calls come from the whole dose curve; as a rule, active = well fitted cell-killing curve with a large enough effect in the repeat runs; inconclusive = weak or mixed curves, or effect the other way; inactive = flat fitted curve, though single readings scatter.

Experiment: qHTS RealTime-Glo MT Cell Viability Assay in HepG2 cells - 40 hour (AID 1224870); note: nearly all actives have a fitted effect of over 50% in size
Conditions: RealTime-Glo luminescence; series mostly up to 76.8 µM; activity change, negative = cytotoxic: at the top concentration
Excerpt: National Center for Advancing Translational Sciences [NCATS]
NIH Chemical Genomics Center [NCGC]
U.S. Environmental Protection Agency [EPA]
National Institutes of Environmental Health Sciences [NIEHS]
National Toxicology Program [NTP]
U.S. Food and Drug Administration [FDA]
Measure of cell viability is critical in the cell-base assay. Analysis of cell viability is necessary for the characterization of cell responses to cytotoxic drugs and environmental stress. A RealTime-Glo MT Cell Viability Assay to monitor cell viability in real time of continues cell culture during 40 hours of compound treatment was used to screen Tox21 10K library compounds in HepG2 cells. The RealTime-Glo MT Cell Viability Assay is a nonlytic, homogeneous, bioluminescent method to measure cell viability in real time using a simple, plate-based method. The assay involves adding NanoLuc luciferase and a cell-permeant prosubstrate to cells in culture. Viable cells reduce the proprietary prosubstrate to generate a substrate for NanoLuc luciferase. This substrate diffuses from cells into the surrounding culture medium, where it is rapidly used by the NanoLuc Enzyme to produce a luminescent signal. The signal correlates with the number of viable cells, making the assay well suited for cytotoxicity studies.
Tox21 Assay Protocol Summary:
The mixture of HepG2 cell suspension and reagents were dispensed at 600cells/6 ul/well in 1536-well tissue culture treated black solid bottom plates using a Multidrop dispenser. After the assay plates were incubated at a 37 C/5% CO2 incubator for 5 hours, 23 nL of compounds dissolved in DMSO, positive and negative controls was transferred to the assay plate by a pintool work station. The plates were incubated at 37 C for 40 hours. The luminescence intensity were measured at 0h, 8h, 16h, 24h, 32h and 40h time points using ViewLux plate reader during compound treatment.
% is set by controls: 0 for no effect and ±100 for the full control effect; potency is the fitted concentration of half-maximal effect.

SMILES | activity change, negative = cytotoxic | Potency
CCCCCCCCCC#N | -3.88% | –
CN1CCN(c2c(F)cc3c(=O)c(C(=O)O)cn(CCF)c3c2F)CC1 | -0.171% [at 35.3 µM] | –
COc1ccc(Nc2ccc(OC)cc2)cc1 | 10.7% | –
CCOC(=O)C1CC(=O)C(=C(O)C2CC2)C(=O)C1 (stereo not given) | 3.52% | –
CO[Si](C)(C)OC | -0.801% | –
Oc1ccccc1F | -3.82% | –
CNCCC(Oc1ccccc1OC)c1ccccc1 (stereo not given) | -0.0127% [at 35.3 µM] | –
O=c1[nH]cnc2c1ncn2[C@@H]1O[C@H](CO)[C@@H](O)[C@H]1O | 1.38% [at 35.3 µM] | –
CC(=O)Oc1cc(C(C)C)c(OCCN(C)C)cc1C | 0.744% [at 35.3 µM] | –
C[C@@H](N)C(=O)O | 0.243% [at 35.3 µM] | –
O=C(CCCl)NCc1ccccc1 | -1.34% [at 35.3 µM] | –
CCCCCCn1c(=O)c2c(ncn2C)n(C)c1=O | 0.781% [at 35.3 µM] | –
CCOc1ccccc1N | -5.27% | –
NNS(=O)(=O)c1ccc(Oc2ccc(S(=O)(=O)NN)cc2)cc1 | -0.771% | –
CC(C)S | -0.922% | –
ICCc1ccccc1 | – | 9.57 µM (active)
CCCOc1ccc2c(c1)CC[C@@H]1[C@@H]2CC[C@]2(C)C(OC)CC[C@@H]12 (stereo not given in full) | -4.73% [at 35.3 µM] | –
Cc1c(C(=O)NCCO)[n+](=O)c2ccccc2n1[O-] | 0.455% [at 35.3 µM] | –
CC(C)(CO)[C@@H](O)C(=O)NCCC(=O)O | 0.644% | –
CCCCNc1ccc(C(=O)OCCN(CC)CC)cc1 | -1.22% [at 35.3 µM] | –

SMILES | activity change, negative = cytotoxic | Potency
CCC(=O)Nc1ccc(O)cc1 | 0.527% [at 35.3 µM] | –
O=C1CCCCC1C1CCCCC1 (stereo not given) | 0.402% | –
NCCCN1CCN(CCCN)CC1 | 1.87% | –
CN(CC1(C)CCCO1)S(=O)(=O)c1ccc(Cl)c(S(N)(=O)=O)c1 (stereo not given) | 0.458% [at 35.3 µM] | –
CN1CCN(c2c(F)cc3c(=O)c(C(=O)O)cn4c3c2SCC4)CC1 | 3.26% [at 35.3 µM] | –
CCOC(=O)[C@H](CCc1ccccc1)N[C@@H](C)C(=O)N1Cc2cc(OC)c(OC)cc2C[C@H]1C(=O)O | 0.89% [at 35.3 µM] | –
O=[N+]([O-])c1nccn1CO[C@@H](CO)[C@H](O)CO | -4.17% [at 35.3 µM] | –
CCCCCCOc1ccc(N)cc1 | -1.24% | –
NC(=O)NS(=O)(=O)c1ccc(Cl)cc1 | 2.21% [at 35.3 µM] | –
Cc1c(N)cccc1N | 0.214% | –
Nc1cccc(S(=O)(=O)O)c1 | -1.02% | –
O=C1Nc2ccc([N+](=O)[O-])cc2C1=O | -10.6% | –
CC(C)C(=O)OC/C=C/c1ccccc1 | -1.97% | –
CN(C)CCOc1ccccc1Cc1ccccc1 | 0.812% [at 35.3 µM] | –
COc1cc2c(cc1N)oc1ccccc12 | 0.168% | –
Nc1ccc(Oc2ccc(N)c(N)c2)cc1 | -14.2% | –
O=S(=O)(O)C(F)(F)F | -0.403% | –
C[C@]12CCC(=O)C=C1CC[C@@H]1[C@@H]2CC[C@@]2(C)[C@H]1CC[C@]2(O)C(=O)CO | -4.48% [at 35.3 µM] | –
CCc1cc2cc(OC)c(OC)cc2c(Cc2ccccc2)n1 | -7.3% [at 35.3 µM] | –
CCCCC1CCC(=O)O1 (stereo not given) | -0.687% | –
